Measurements published in PubChem BioAssay (NCATS).
Where “and” joins values, the source holds several entries; their conditions need not be identical. Identical values can stand only once. Inconclusive results are not listed. Calls of active or inactive are those of the source. Unless noted, the call rests on the fitted dose curve; in most records, active means well fitted curve in the direction sought with a large enough effect; inconclusive means small, poorly fitted or top-dose-only effect, or another doubt; inactive means no such curve, though single readings can be large; an effect the other way counts as inactive or inconclusive.

Tests used:
[1] = biological target: Glucocorticoid receptor (Homo sapiens) (UniProt P04150); assay: GR-EFC Redistribution (AID 451; calls by dose curve; further: potency means the concentration at half of the fitted maximal effect); settings: CHO-K1 GR-EFC translocation, beta-gal luminescence, 2 h
Outline: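 CHO-K1 cells expressing nuclear EA and GR-ED fragments of b-gal; compounds titrated up to 46 uM final, 2 h at 37 C. GR nuclear translocation read as complemented b-gal luminescence after 1 h RT detection.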

[2] = biological target: Mitogen-activated protein kinase 10 (Mus musculus) (UniProt Q61831); assay: JNK3 AlphaScreen Assay (AID 530; active means well fitted curve in either direction with a large enough effect, not every such curve was filed as active;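 further: kinase came from lysate of stimulated human HepG2 cells; signal reports phosphorylation of biotinylated GST-cJun 1-79 at Ser73 with 10 µM ATP; on the % scale 0 is the no-effect control and ±100 the full control effect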); settings: JNK3 lysate, c-Jun phosphorylation; series mostly up to 57.1 µM
Outline: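 qHTS format: compounds tested as titrations against IL-1beta/TNF-alpha-activated HepG2 lysate JNK3 with biotin-GST-cJun substrate and 10 uM ATP at room temperature. Loss of anti-phospho-cJun AlphaScreen signal indicates inhibition.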

[3] = biological target: 3',5'-cyclic-AMP phosphodiesterase 4B (Homo sapiens) (UniProt Q07343); assay: qHTS Assay for Inhibitors of PDE-IV (AID 607; active means well fitted activation curve with a large enough effect in the main read-out, with a control signal flat, not every such curve was filed as active; further: % of control where 0% means no effect); settings: HEK293 ACTOne CNG channel cells, membrane potential fluorescence; series mostly up to 22.9 µM
Outline: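 HEK293 ACTOne cells with CNG channel (1000/well), endogenous PDE4; membrane potential dye, compounds up to 22.9 uM final. Fluorescence Ex 535/Em 590; RO 20-1724 (100 uM final) as reference.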

[4] = Cell Viability - N2a (AID 540); settings: N2a mouse neuroblastoma cell viability; at 92.2 µM (top of the series);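 further: cells exposed to compound for 40 h at 37 °C; plate controls were DMSO alone for no effect and tamoxifen control for full effect; nearly all actives have a fitted effect of over 45% in size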
Outline: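 First, 1500 N2a cells per well incubate 5 hr at 37 °C; next, compounds are added and incubated 40 hr at 37 °C; finally CellTiter-Glo is added and luminescence read after 20 min, with AC50 derived by Hill modeling.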

[5] = Cell Viability - NIH 3T3 (AID 541); settings: NIH 3T3 cell viability, qHTS; activity change, negative = cytotoxicity: at 92.2 µM (top of the series);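 further: cells exposed to compound for 40 hours; nearly all actives have a fitted effect of over 25% in size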; further: potency means the concentration at half of the fitted maximal effect;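 on activity change, negative = cytotoxicity: plate controls were DMSO alone for no effect and tamoxifen positive control for full effect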
Outline: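 AC50 values reflect concentration-dependent loss of intracellular ATP in NIH 3T3 cells after 40 hr treatment in complete culture medium, quantified by luciferase-based luminescence.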

[6] = Cell Viability - HUV-EC-C (AID 542); settings: HUV-EC-C endothelial cell viability, qHTS; series mostly up to 92.2 µM;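 further: cells exposed to compound for 40 hours; on the % scale 0 is the no-effect control and ±100 the full control effect; nearly all actives have a fitted effect of over 35% in size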
Outline: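 Decrease in cellular ATP, quantified by luciferase luminescence, reflects toxicity in normal human vascular endothelial HUV-EC-C cells given compound for 40 hr in complete culture medium. Values are AC50s from concentration-response curves.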

[7] = Cell Viability - H-4-II-E (AID 543); settings: H-4-II-E rat hepatoma viability; series mostly up to 92.2 µM;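 further: cells exposed to compound for 40 hours; nearly all actives have a fitted effect of over 35% in size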; further: potency means the concentration at half of the fitted maximal effect
Outline: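 Here, cytotoxicity is measured in the rat hepatoma line H-4-II-E as loss of intracellular ATP after 40 hr compound treatment, detected by luciferase luminescence.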

[8] = Cell Viability - SH-SY5Y (AID 544); settings: SH-SY5Y neuroblastoma cell viability; viability change, negative = cytotoxic: at 92.2 µM (top of the series);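 further: cells exposed to compound for 40 hours; nearly all actives have a fitted effect of over 55% in size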; further: potency means the concentration at half of the fitted maximal effect;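 on viability change, negative = cytotoxic: 0% = DMSO alone and -100% = 100 µM tamoxifen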
Outline: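 Cytotoxicity is scored as a concentration-dependent fall in intracellular ATP in human SH-SY5Y cells treated 40 hr in complete culture medium. Potency is expressed as AC50 from a Hill equation fit.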

[9] = Cell Viability - Renal Proximal Tubule (AID 545); settings: renal proximal tubule cells viability; at 91.7 µM (top of the series) unless noted;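 further: cells exposed to compound for 40 hours; 0% = DMSO only and -100% = 100 µM tamoxifen; nearly all actives have a fitted effect of over 40% in size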
Outline: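 Cytotoxicity is scored as a concentration-dependent drop in cellular ATP in primary rat renal proximal tubule cells exposed for 40 hr. AC50 derives from Hill modelling.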

[10] = Cell Viability - Mesenchymal (AID 546); settings: mesenchymal cells viability, qHTS; series mostly up to 91.7 µM;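 further: cells exposed to compound for 40 hours before reading; 0% = DMSO only and -100% = 100 µM tamoxifen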
Outline: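 Human kidney mesenchymal cells from normal renal glomeruli, 1000 cells/well, rested 5 hr at 37 °C, then treated 40 hr at 37 °C in complete medium. Cellular ATP read by CellTiter-Glo luminescence; AC50 from Hill-equation fits.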

Chain of 3',5'-cyclic-AMP phosphodiesterase 4B (Homo sapiens) (Q07343 whole entry, looked up): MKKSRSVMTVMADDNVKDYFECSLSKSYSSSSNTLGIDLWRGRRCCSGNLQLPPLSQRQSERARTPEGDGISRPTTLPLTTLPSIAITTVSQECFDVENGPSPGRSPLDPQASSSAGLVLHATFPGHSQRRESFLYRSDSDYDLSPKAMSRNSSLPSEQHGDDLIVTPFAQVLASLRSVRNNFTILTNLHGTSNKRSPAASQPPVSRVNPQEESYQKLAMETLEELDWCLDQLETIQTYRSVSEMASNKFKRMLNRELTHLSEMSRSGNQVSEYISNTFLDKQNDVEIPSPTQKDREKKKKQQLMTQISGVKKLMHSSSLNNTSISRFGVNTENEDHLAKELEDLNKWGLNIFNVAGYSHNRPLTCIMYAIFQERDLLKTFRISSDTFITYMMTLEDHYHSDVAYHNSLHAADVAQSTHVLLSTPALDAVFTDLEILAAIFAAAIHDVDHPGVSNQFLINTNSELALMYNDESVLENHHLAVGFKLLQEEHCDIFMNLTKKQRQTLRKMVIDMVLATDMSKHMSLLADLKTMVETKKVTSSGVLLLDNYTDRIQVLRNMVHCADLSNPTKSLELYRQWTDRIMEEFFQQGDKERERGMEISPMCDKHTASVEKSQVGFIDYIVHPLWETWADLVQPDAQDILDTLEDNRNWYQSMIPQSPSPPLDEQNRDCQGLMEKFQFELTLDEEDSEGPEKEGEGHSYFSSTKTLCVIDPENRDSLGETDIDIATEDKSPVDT
Chain of Glucocorticoid receptor (Homo sapiens) (P04150 whole entry, looked up, the tested form may be a part): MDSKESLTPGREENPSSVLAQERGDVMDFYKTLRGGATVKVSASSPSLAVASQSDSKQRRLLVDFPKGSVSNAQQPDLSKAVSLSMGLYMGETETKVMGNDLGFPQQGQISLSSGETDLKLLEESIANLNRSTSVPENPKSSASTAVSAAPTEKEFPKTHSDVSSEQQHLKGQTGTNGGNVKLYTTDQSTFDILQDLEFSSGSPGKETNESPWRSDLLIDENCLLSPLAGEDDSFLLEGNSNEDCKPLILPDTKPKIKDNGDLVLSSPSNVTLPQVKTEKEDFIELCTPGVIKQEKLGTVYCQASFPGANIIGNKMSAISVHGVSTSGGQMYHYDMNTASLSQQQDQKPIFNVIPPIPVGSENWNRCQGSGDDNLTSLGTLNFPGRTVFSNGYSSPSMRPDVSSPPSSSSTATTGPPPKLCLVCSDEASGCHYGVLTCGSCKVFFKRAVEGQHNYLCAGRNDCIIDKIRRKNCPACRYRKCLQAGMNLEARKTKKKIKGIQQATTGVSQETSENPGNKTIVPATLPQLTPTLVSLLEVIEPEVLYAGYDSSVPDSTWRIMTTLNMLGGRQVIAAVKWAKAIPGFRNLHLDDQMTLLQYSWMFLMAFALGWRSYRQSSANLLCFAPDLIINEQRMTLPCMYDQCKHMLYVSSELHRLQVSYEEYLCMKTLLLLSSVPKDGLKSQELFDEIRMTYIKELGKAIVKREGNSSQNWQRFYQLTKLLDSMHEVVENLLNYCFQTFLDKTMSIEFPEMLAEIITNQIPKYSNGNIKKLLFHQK

CN(C)CCN(C)CCc1ccc(Cl)c(Cl)c1
inactive: Potency [1] > 46 µM | outcome [2]

CCCN1CCC[C@@H]2Cc3nc(N)ncc3C[C@H]21
inactive: outcome [2] | outcome [3]

CCN(CC)C(=O)N[C@@H]1C=C2c3cccc4[nH]cc(c34)C[C@@H]2N(C)C1
inactive: Potency [1] > 46 µM | outcome [2] | outcome [3]

Nc1ccncc1
inactive: outcome [2] | outcome [3]

Oc1ccccc1-c1ccccc1
inactive: outcome [2] | activity change, negative = cytotoxicity [4] -8.25% | activity change, negative = cytotoxicity [5] -15.3% | outcome [6] | Potency [7] | viability change, negative = cytotoxic [8] -9.19% | activity change, negative = cytotoxicity [9] -16.3% [at 91.7 µM, primary cells of rat origin] | outcome [10]

CCCN1CCC[C@@H]2Cc3[nH]ncc3C[C@H]21
inactive: Potency [1] > 46 µM and > 20.6 µM | outcome [2] | outcome [3]

c1ccc(C2CC2)c(OCC2=NCCN2)c1
inactive: Potency [1] > 46 µM | outcome [2] | outcome [3]

O=c1[nH]c2ccccc2n1CCCN1CCC(n2c(=O)[nH]c3cc(Cl)ccc32)CC1
inactive: outcome [2] | outcome [3]

Fc1ccc(C(OCCN2CCN(CCCc3ccccc3)CC2)c2ccc(F)cc2)cc1
inactive: Potency [1] > 46 µM and > 20.6 µM | outcome [2] | outcome [3]

NCC(O)c1ccc(O)cc1 (stereo unspecified)
inactive: outcome [2] | activity change, negative = cytotoxicity [4] -14.9% | activity change, negative = cytotoxicity [5] -28.6% | outcome [6] | Potency [7] | viability change, negative = cytotoxic [8] -12.1% | activity change, negative = cytotoxicity [9] -6.15% | outcome [10]

Oc1cccc2cccnc12
active: activity change, negative = cytotoxicity [4] -89.1% | Potency [5] 12.6 µM and 10 µM | Potency [7] 39.8 µM | Potency [8] 3.98 µM
inactive: outcome [2] | activity change, negative = cytotoxicity [9] -13.9% and -16.1% | outcome [10] | outcome [3]

N#CC(C#N)=Cc1ccc(O)c(O)c1
inactive: outcome [3]

COc1ccccc1N1CCNCC1
inactive: Potency [1] > 46 µM | outcome [3]

NCC1(CC(=O)O)CCCCC1
inactive: Potency [1] > 46 µM and > 20.6 µM | outcome [2] | outcome [3]

Cc1ccc(S(=O)(=O)N[C@@H](CCCCN)C(=O)CCl)cc1
inactive: Potency [1] > 46 µM | outcome [2] | outcome [3]

Cc1ncc(CNC(=O)N(CCCl)N=O)c(N)n1
inactive: Potency [1] > 46 µM | outcome [2] | outcome [3]

Clc1ccc(COC(Cn2ccnc2)c2ccc(Cl)cc2Cl)cc1 (stereo unspecified)
active: activity change, negative = cytotoxicity [4] -110% | activity change, negative = cytotoxicity [5] -82% | Potency [7] 39.8 µM | viability change, negative = cytotoxic [8] -84.8% | activity change, negative = cytotoxicity [9] -83.1%
inactive: outcome [2]

O=[N+]([O-])c1cc([As](=O)(O)O)ccc1O
inactive: Potency [1] > 20.6 µM | outcome [2] | outcome [3]

Oc1ccc(Cl)cc1Cc1ccccc1
inactive: outcome [2] | activity change, negative = cytotoxicity [5] -0.588% | outcome [6] | Potency [7] | activity change, negative = cytotoxicity [9] -8.93% | outcome [10]

CCOP(=S)(OCC)Oc1cc(C)nc(C(C)C)n1
inactive: outcome [2] | activity change, negative = cytotoxicity [4] -3.66% | activity change, negative = cytotoxicity [5] -10% | outcome [6] | Potency [7] | viability change, negative = cytotoxic [8] -9.46% | activity change, negative = cytotoxicity [9] -3.55% | outcome [10]

Cc1cccc(C)c1NC1=NCCCS1
inactive: outcome [2] | outcome [3]

NP(N)(=O)NC(=O)c1ccc(F)cc1
inactive: Potency [1] > 46 µM | outcome [2] | outcome [3]

C=C(C)[C@H]1Cc2c(ccc3c2O[C@@H]2COc4cc(OC)c(OC)cc4[C@@H]2C3=O)O1
inactive: Potency [1] > 46 µM | outcome [3]

NN=C(N)N
inactive: outcome [2] | outcome [3]

CCn1cc(C(=O)O)c(=O)c2ccc(C)nc21
inactive: outcome [2] | outcome [3]

COC1(CS(=O)c2ccccc2)CCN(CCc2c[nH]c3ccc(F)cc23)CC1 (stereo unspecified)
inactive: Potency [1] > 46 µM | outcome [2] | outcome [3]

OCCOc1ccccc1
inactive: outcome [2] | activity change, negative = cytotoxicity [4] -13.3% | activity change, negative = cytotoxicity [5] -18.9% | outcome [6] | Potency [7] | viability change, negative = cytotoxic [8] -18.2% | activity change, negative = cytotoxicity [9] -6.83% | outcome [10]
